# Reference: PubChem BioAssay (EPA / NIEHS)
# Inconclusive results are not listed. The source made the active and inactive calls. The calls were made as follows: active = hit-call score of the fitted dose curve at least 0.9, where 1 is the maximum; inactive = score below 0.9.
# Read-out: Cytochrome P450 2C9 (Homo sapiens) (UniProt P11712)
# Test: CLD_CYP2C9_48hr: CellzDirect (CLD) Gene Expression Assay for xenobiotic metabolism (CYP2C9) at 48 hours (AID 2283701)
# Method: CLD_48hr is a cell-based, multiplexed-readout assay that uses hepatocyte, a human liver primary cell, with measurements taken at 48 hours after chemical dosing in a 96-well plate.CLD_CYP2C9_48hr is one of 16 assay component(s) measured or calculated from the CLD_48hr assay. It is designed to make measurements of mRNA induction, a form of inducible reporter, as detected with chemiluminescence signals by Quantitative Nuclease Protection Assay (qNPA) technology.Data from the assay component CLD_CYP2C9_48hr was analyzed at the endpoint, CLD_CYP2C9_48hr, in the positive analysis fitting direction relative to DMSO as the negative control and baseline of activity. Using a type of inducible reporter, gain-of-signal activity can be used to understand changes in the reporter gene as they relate to the gene CYP2C9. Furthermore, this assay endpoint can be referred to as a primary readout. To generalize the intended target to other relatable targets, this assay endpoint is annotated to the cyp intended target family, where subfamily is xenobiotic metabolism.
# Human hepatocyte cultures were treated daily for two consecutive days with fresh dosing solutions containing appropriate concentrations of the 320 ToxCast chemicals (chemical identities were blinded to CellzDirect and other ToxCast collaborators), vehicle control (0.2% DMSO), and positive control inducers as summarized in Table 1. Due to the large number of treatment groups and chemicals examined, the ToxCast chemicals were divided into two groups (spanning two independent cultures of hepatocytes from separate donor preparations (Hu778: ToxCast plates 1 and 2; Hu776: ToxCast plates 3 and 4). Each preparation of human hepatocyte cultures was treated with respective vehicle control, medium only control, set of six positive controls/reference chemicals for the five hepatic receptor pathways, and a subset of eight of the ToxCast chemicals (indoxacarb, pyrithiobac-sodium, norflurazon, cyhalofop-butyl, methomyl, thiram, acetochlor, and propiconazole). These replicate data, coupled with internal replicates designed within the blinded ToxCast chemical library, provided additional data to evaluate interindividual differences between hepatocyte preparations and their potential impact on chemical profiles.Cell morphology and integrity were evaluated using phase-contrast microscopy as an indicator of hepatocyte cell health (Tyson & Green, 1987). Cultures for each treatment group (i.e., media, vehicle [0.2% DMSO], positive control inducers [multiple concentrations], and the ToxCast chemicals [multiple concentrations]) were observed and cell morphology was assessed relative to vehicle control cultures at each harvest time point (0, 6, 24, or 48 h). […] Images were evaluated at the conclusion of the study to assess changes in cell integrity and account for the effects of chemical exposure on uncharacteristic changes in concentration-dependent gene expression profiles. The results from these determinations of apparent cytotoxicity were annotated (yes/no) alongside the corresponding qNPA data for reference.At the conclusion of each treatment period, hepatocyte cultures (96-well) were washed with 1 volume of HBSS, lysed by addition of 25 ul ArrayPlate lysis buffer (HTG, Tucson, AZ), and 70 ul/well of Denaturation Oil, denatured by incubation at 95C for 10 min, and frozen at approximately -70C until analysis by nuclease protection assay (qNPA) (Roberts et al., 2007). For qNPA analysis, cell lysates were thawed at 50C for approximately 30 min, qNPA probes were added, and samples were incubated at 95C for 10 min to begin the detection process by denaturing the target RNA, dissociating the duplexes and secondary structure hybridization. At the conclusion of the hybridization period, S1 nuclease reagent was added to each sample to digest all nonprotected nucleotides at 50C for 60-90 min. […]
row,SMILES,outcome
1,CNC(=O)Oc1ccccc1OC(C)C,inactive
2,CCOc1nc(NC)nc(NC(=O)NS(=O)(=O)c2ccccc2C(=O)OC)n1,inactive
3,Cc1[nH]c(=O)n(C(C)(C)C)c(=O)c1Cl,inactive
4,CC(C)(C)C(O)C(Oc1ccc(Cl)cc1)n1cncn1 (stereo unspecified),inactive
5,Cc1cc(C)nc(NC(=O)NS(=O)(=O)c2ccccc2C(=O)OC2COC2)n1,inactive
6,CCC(C)(C)C(=O)OC1=C(c2ccc(Cl)cc2Cl)C(=O)OC12CCCCC2,inactive
7,CC(C)(C)C(O)/C(=C\c1ccc(Cl)cc1Cl)n1cncn1 (stereo unspecified),inactive
8,CCC(C)(NC(=O)c1cc(Cl)c(C)c(Cl)c1)C(=O)CCl (stereo unspecified),inactive
9,COC(=O)c1ccccc1CS(=O)(=O)NC(=O)Nc1nc(OC)cc(OC)n1,inactive
10,CN1CSC(=S)N(C)C1,inactive
11,O=[N+]([O-])c1c(Cl)c(Cl)c(Cl)c(Cl)c1Cl,inactive
12,C#CCN1C(=O)COc2cc(F)c(N3C(=O)C4=C(CCCC4)C3=O)cc21,inactive
13,COP(=O)(OC)OC=C(Cl)Cl,inactive
14,COc1cc(OC)nc(NC(=O)NS(=O)(=O)c2cc(NC=O)ccc2C(=O)N(C)C)n1,inactive
15,ClC1C(Cl)C(Cl)C(Cl)C(Cl)C1Cl (stereo unspecified),inactive
16,O=C(O)CCCOc1ccc(Cl)cc1Cl,inactive
17,CCCN(CCC)c1c([N+](=O)[O-])cc(C(F)(F)F)cc1[N+](=O)[O-],inactive
18,CCOC1Oc2ccc(OS(C)(=O)=O)cc2C1(C)C (stereo unspecified),inactive
19,CC1(C)C(C=C(Cl)Cl)C1C(=O)OC(C#N)c1ccc(F)c(Oc2ccccc2)c1 (stereo unspecified),inactive
20,COP(=S)(OC)Oc1ccc([N+](=O)[O-])cc1,inactive
21,COC(=O)c1ccccc1S(=O)(=O)NC(=O)N(C)c1nc(C)nc(OC)n1,inactive
22,CC(C)OC(=O)Nc1cccc(Cl)c1,inactive
23,C[C@H]1[C@H](c2ccc(Cl)cc2)SC(=O)N1C(=O)NC1CCCCC1,inactive
24,CCc1ccc(C(=O)NN(C(=O)c2cc(C)cc(C)c2)C(C)(C)C)cc1,inactive
25,Clc1ccccc1-c1nnc(-c2ccccc2Cl)nn1,inactive
26,N#CN,inactive
